For 40 compounds, bioluminescence results are on record in the supplement of paper PMC10811239.

The assay deals with LEGO organoid PT (PTEN-/-; TP53-/-). As to the kind of experiment: bioluminescence (viable cell) signal fold change after vs before treatment, normalised to DMSO (ratio); higher = more tumour cell growth / less inhibition. The settings on record: 10 µM; treatment time 6 days. The protocol: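 Luc2-labelled iPSC-derived glioblastoma-like organoids (LEGOs, genotypes PT = PTEN-/-;TP53-/-, PTCC = plus CDKN2A/B-/-, PTN = plus NF1-/-) were treated with 10 uM drug for 6 days (applied every other day) at 37 C. Bioluminescence imaging was done before treatment and 2 days after the last dose. BLI signals were normalised to the DMSO control on the same day and then to the pre-treatment signal (N=3).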
For the compound `C[C@]12CCC3=C4CCC(=O)C=C4CC[C@H]3[C@@H]1CC[C@@]2(O)CC#N` [Dienogest], the bioluminescence amounted to 0.653.
In the case of `C[C@@](Cc1ccc(O)c(O)c1)(NN)C(=O)O.O` [Carbidopa Hydrate] it was 0.415; in that of `CN(C)C(=N)NC(=N)N` [Metformin], 0.733.
In the case of `CCC1=C[C@@H]2CN(C1)Cc1c([nH]c3ccccc13)[C@@](C(=O)OC)(c1cc3c(cc1OC)N(C)[C@H]1[C@@](O)(C(=O)OC)[C@H](OC(C)=O)[C@]4(CC)C=CCN5CC[C@]31[C@@H]54)C2.O=C(O)[C@H](O)[C@@H](O)C(=O)O.O=C(O)[C@H](O)[C@@H](O)C(=O)O` [Vinorelbine Tartrate] it was 1.03; in that of `Cc1cc(C)nc(NS(=O)(=O)c2ccc(N)cc2)n1` [Sulfamethazine], 0.814; in that of `C[C@H](Cn1cnc2c(N)ncnc21)OCP(=O)(O)O` [Tenofovir], 0.702.
With `Nc1nc2c(ncn2COC(CO)CO)c(=O)[nH]1` [Ganciclovir], the bioluminescence turned out to be 4.35.
In the case of `Cc1cc(NS(=O)(=O)c2ccc(N)cc2)no1` [Sulfamethoxazole] it was 3.73; in that of `Cl.Cc1ccsc1\C(=C\CCN1CCC[C@H](C1)C(O)=O)c1sccc1C` [Tiagabine hydrochloride], 1.04.
In the case of `Cl.OC(CCN1CCCCC1)(c1ccccc1)C1CCCCC1` (racemic) [DL-trihexyphenidyl hydrochloride] it was 1.67; in that of `CC(C)Nc1cccnc1N1CCN(C(=O)c2cc3cc(NS(C)(=O)=O)ccc3[nH]2)CC1.CS(=O)(=O)O` [Delavirdine mesylate], 0.826; in that of `NC(=O)N1c2ccccc2CC(=O)c2ccccc21` [Oxcarbazepine], 0.572.
In the case of `CN(Cc1cnc2nc(N)nc(N)c2n1)c1ccc(C(=O)N[C@@H](CCC(=O)O)C(=O)O)cc1` [Methotrexate] it was 1.94; in that of `CC1=C(/C=C/C(C)=C/C=C/C(C)=C/C(=O)O)C(C)(C)CCC1` [Tretinoin], 0.834; in that of `CC(=O)OCC(=O)[C@@]1(O)[C@H](C)C[C@H]2[C@@H]3CCC4=CC(=O)C=C[C@]4(C)[C@@]3(F)[C@@H](O)C[C@@]21C` [Dexamethason acetate], 1.76.
Turning to `CN1[C@@H]2CC[C@H]1C[C@@H](OC(c1ccccc1)c1ccccc1)C2.CS(=O)(=O)O` [Benztropine mesylate], the bioluminescence is 1.14.
In the case of `CCN(CC)C(=O)[C@@]1(c2ccccc2)C[C@H]1CN.Cl` [Milnacipran ((1S-cis) hydrochloride)] it was 0.856; in that of `O=NN(CCCl)C(=O)NC1CCCCC1` [Lomustine], 2.59; in that of `NS(=O)(=O)c1cc2c(cc1Cl)N=CNS2(=O)=O` [Chlorothiazide], 0.96.
On to `CCc1cccc2c3c([nH]c12)C(CC)(CC(=O)O)OCC3` (stereo not given) [Etodolac], for which the bioluminescence is 1.
In the case of `Cc1cn(-c2cc(NC(=O)c3ccc(C)c(Nc4nccc(-c5cccnc5)n4)c3)cc(C(F)(F)F)c2)cn1` [Nilotinib] it was 2.55; in that of `CN(C)CCc1c[nH]c2ccc(C[C@H]3COC(=O)N3)cc12` [Zolmitriptan], 0.724; in that of `Cl.O=C1c2cccc3c2[C@H](CCC3)CN1[C@@H]1CN2CCC1CC2` [Palonosetron hydrochloride], 1.19.
In the case of `C[C@H]1COc2c(N3CCN(C)CC3)c(F)cc3c(=O)c(C(=O)O)cn1c23` [Levofloxacin] it was 0.997; in that of `Cc1cc(C)cc(OCC2CNC(=O)O2)c1` (stereo not given) [Metaxalone], 1.24.
In the case of `Cc1cc2c(s1)Nc1ccccc1N=C2N1CCN(C)CC1` [Olanzapine] it was 1.17; in that of `C[C@H]1[C@H](NC(=O)/C(=N\OC(C)(C)C(=O)O)c2csc(N)n2)C(=O)N1S(=O)(=O)O` [Aztreonam], 1.04; in that of `CC(C)(S)[C@@H](N)C(=O)O` [d-penicillamin], 0.964.
For the compound `CCCN(CCc1cccs1)[C@H]1CCc2c(O)cccc2C1` [Rotigotine], the bioluminescence came out at 0.925.
In the case of `CN(C)CCC[C@@]1(c2ccc(F)cc2)OCc2cc(C#N)ccc21.O=C(O)C(=O)O` [Escitalopram Oxalate] it was 1.52; in that of `CO[C@H]1C[C@@H]2CC[C@@H](C)[C@@](O)(O2)C(=O)C(=O)N2CCCC[C@H]2C(=O)O[C@H]([C@H](C)C[C@@H]2CC[C@@H](OC(=O)C(C)(CO)CO)[C@H](OC)C2)CC(=O)[C@H](C)/C=C(\C)[C@@H](O)[C@@H](OC)C(=O)[C@H](C)C[C@H](C)/C=C/C=C/C=C/1C` [Temsirolimus], 1.26; in that of `Cl.O=C1CC2(CCCC2)CC(=O)N1CCCCN1CCN(c2ncccn2)CC1` [Buspirone hydrochloride], 1.22.
In the case of `Nc1nc2c(ncn2COCCO)c(=O)[nH]1` [Aciclovir] it was 2.34.
In the case of `CO/N=C(\C(=O)N[C@@H]1C(=O)N2C(C(=O)[O-])=C(C[N+]3(C)CCCC3)CS[C@H]12)c1csc(N)n1.Cl.Cl.O` [Cefepime Dihydrochloride Monohydrate] it was 1.05.
`O=C(CCCN1CC=C(n2c(=O)[nH]c3ccccc32)CC1)c1ccc(F)cc1` [Droperidol]: the bioluminescence stood at 1.37.
In the case of `O=C1CCc2ccc(OCCCCN3CCN(c4cccc(Cl)c4Cl)CC3)cc2N1` [Aripiprazole] it was 0.399.
In the case of `Nc1ccn([C@@H]2CS[C@H](CO)O2)c(=O)n1` [Lamivudine] it was 0.906; in that of `CCCC(CCC)C(=O)[O-].[Na+]` [Valproic acid sodium salt], 1.11; in that of `NCCS(=O)(=O)O` [Taurine], 1.84.
In the case of `CC/C(=C(\c1ccccc1)c1ccc(OCCN(C)C)cc1)c1ccccc1.O=C(O)CC(O)(CC(=O)O)C(=O)O` [Tamoxifen Z-isomer citrate] it was 0.933.
